Results from PubChem BioAssay (NCI).
This is part of a sample that, as a whole, favours compounds with a hit. Of some 83,000 tested, about 20% had one in any assay.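 Step 1: grow cells in 96-well plates. Step 2: add test compound at a single concentration. Step 3: incubate 48 h. Step 4: record percent growth.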 Activity calls are given as the source filed them. How the source made its calls: active means growth percent below 10; inactive means the rest.

Columns and labels:
Test in all cases: NCI-60 one-dose screen, 48 h (100 = growth as untreated, 0 = no growth, -100 = all killed)
Details in all cases: 10 µM unless noted
[1] = system: T-47D breast
[2] = system: BT-549 breast
[3] = system: SW-620 colon
[4] = system: MCF7 breast
[5] = system: HCT-116 colon
[6] = system: HCC-2998 colon
[7] = system: KM12 colon
[8] = system: MDA-MB-435 melanoma

Measured: growth

CC1=C(C)C(=O)C(Nc2cccc(C(=O)OC(C)(C)C)c2)=C(Br)C1=O
active: [1] -0.52%
inactive: [2] 92.9% | [3] 91.3% | [4] 27.1% | [5] 62.3% | [6] 100% | [7] 99.9%

O=C(CCN1C(=O)/C(=C/c2ccc(O)cc2)SC1=S)Nc1ccc(Cl)cc1
inactive: [1] 102% | [2] 99.8% | [3] 101% | [4] 89% | [5] 92.2% | [6] 115% | [7] 97.7%

Cc1ccc(/C=C2\Oc3ccc(O)c(O)c3C2=O)cc1
inactive: [1] 47.3% | [2] 43.1% | [8] 82.4% | [4] 31.6% | [5] 17.8% | [6] 70.2% | [7] 77%

COc1cc2oc(-c3ccc(O)cc3)cc(=O)c2c(O)c1-c1c(OC)cc(O)c2c(=O)cc(-c3ccc(O)cc3)oc12
inactive: [1] 82.8% | [2] 46.7% | [4] 38% | [5] 20.5% | [6] 72.5% | [7] 43.4%
active: [8] 1.08%

COc1cccc(OC)c1C(=O)N[C@@H]1C(=O)N2[C@@H]1SC(C)(C)[C@@H]2C(=O)O
inactive: [1] 98.3% | [2] 95.4% | [8] 105% | [4] 98% | [5] 97.9% | [6] 105% | [7] 107%

Cc1nc2ccccc2c(/C=C/c2ccccc2)c1C(=O)/C=C/c1ccc(C(F)(F)F)cc1
active: [1] -14.6% | [2] -25.6% | [8] -82.6% | [4] -9.44% | [5] -64.5% | [6] -70.5% | [7] -58.9%

Cc1ccc(-c2nc(N3CCN(CC(=O)Nc4ccc(Cl)cc4)CC3)c3ccccc3n2)cc1
inactive: [1] 80.2% | [2] 102% | [8] 96.4% | [4] 77.5% | [5] 89.9% | [6] 82.4% | [7] 92.4%

O=c1c2cc(F)ccc2sc2c(NCCCNCCO)nc3ccccc3c12
inactive: [1] 22.9% | [2] 66.2%
active: [8] -82.5% | [4] -51.2% | [5] -94.1% | [6] -90.8% | [7] -77%

C=CCc1cc(C)ccc1NC(C(=O)NCC(=O)OC)c1ccccc1 (configuration not stated)
inactive: [1] 77.2% | [2] 93.7% | [8] 101% | [4] 89.8% | [5] 101% | [6] 98.7% | [7] 99.4%

CCCCn1c(-c2ccc(-c3nc(-c4ccc(Cl)cc4)no3)cc2)nc(-c2ccccc2)c1-c1ccccc1
inactive: [1] 76.3% | [2] 101% | [3] 88.8% | [4] 79% | [5] 75.4% | [6] 105% | [7] 95.2%

Cc1ccc(C(=O)NN2C(=O)CSC2c2ccc(Cl)cc2)cn1 (configuration not stated)
inactive: [1] 84% | [2] 192% | [8] 91.1% | [4] 105% | [6] 96.5% | [7] 97.9%

CCCCCCCCCCCCCCCCCC1OCC(COC(=O)O[C@]2(CC)C(=O)OCc3c2cc2n(c3=O)Cc3cc4ccccc4nc3-2)O1 (some centres not stated)
inactive: [1] 64.6% | [2] 80% | [8] 92.6% | [4] 44.4% | [6] 84.7% | [7] 94.8%

Cc1c(C(=O)NCCCc2ccccc2)sc2ncc(-c3ccc(Br)cc3)n12
inactive: [1] 103% | [2] 110% | [3] 105% | [4] 94.3% | [5] 104% | [6] 110% | [7] 100%

c1cc(-c2nnc(SSc3ncnc4nc[nH]c34)o2)ccn1
inactive: [1] 42.3% | [2] 51.7% | [8] 16% | [4] 23% | [5] 16.6% | [6] 10.3% | [7] 45.8%

O=C1/C(=C/c2ccccc2[N+](=O)[O-])Oc2ccc(O)c(O)c21
inactive: [1] 39.8% | [2] 52.9% | [3] 28.5% | [4] 21.2% | [5] 21.6% | [6] 57.9% | [7] 37.5%

OC(COc1ccccc1)CN1CCN(c2ccc(Cl)cc2)CC1 (configuration not stated)
inactive: [1] 102% | [2] 101% | [8] 121% | [4] 102% | [5] 92.6% | [6] 109% | [7] 98%

Cc1ccc2sc3c(NCCCN)nc4ccccc4c3c(=O)c2c1
inactive: [1] 54.6% | [2] 96.8%
active: [8] -71.7% | [4] -21.2% | [5] -53.2% | [6] -86.1% | [7] -74.6%

Cc1ccc(-c2nn(C)c(=O)c3noc(-c4ccc(C)cc4)c23)cc1
inactive: [1] 24.2% | [2] 30.8% | [4] 30% | [5] 37.5% | [6] 70.8% | [7] 35.9%
active: [8] -5.41%

CCCC1CCC(O)(C(C)(O)C(=O)NC2C(=O)N3NCCCC3C(=O)N(O)C(C)C(=O)N3NCCCC3C(=O)N3NCC(O)CC3C(=O)NC(C)C(=O)OC2C(C)C)OC1CC (configuration not stated)
active: [1] -77.8% | [2] -67.3% | [8] -74.6% | [4] -83% | [5] -57.2% | [6] -93.6% | [7] -88.5%

COc1cc(C(=O)c2cnc(-c3c[nH]c4cccc(C)c34)[nH]2)cc(OC)c1OC
inactive: [1] 52.2% | [2] 38.3% | [4] 17.7% | [6] 20.1%
active: [8] -43.5% | [5] -10.4% | [7] 0.911%

CCOC(=O)CCN(C(=O)Nc1ccccc1)C1CCCCC1
inactive: [1] 104% | [2] 118% | [8] 106% | [4] 98.4% | [5] 102% | [6] 74.8% | [7] 108%

c1cc(NCCc2ccncc2)nc(-n2cnc3ccccc32)c1
inactive: [1] 80.4% | [2] 98.4% | [8] 95.8% | [4] 84.2% | [5] 81.7% | [6] 104% | [7] 53.3%

Cc1cc(=O)[nH]c(=O)n1Cc1cn(-c2c3ccccc3nc3ccccc23)nn1
inactive: [2] 90% | [8] 95.6% | [5] 63.1% | [6] 62.5% | [7] 98.6%
active: [1] -5.49% | [4] 2.54%

CCC(=O)Nc1ccc(-c2nc(-c3cccc(OC)c3)c(-c3ccnc(Br)c3)[nH]2)cc1
inactive: [1] 28.4% | [2] 77.4% | [3] 80.4% | [4] 25.5% | [5] 63.7% | [6] 69% | [7] 43.2%

CCOC(=O)C1=C(N)Oc2c(sc3c(CC)cccc23)C1c1ccc(F)cc1 (configuration not stated)
inactive: [1] 26.8% | [2] 73.6% | [3] 22.3% | [4] 10.2% | [5] 25.5% | [6] 61.4% | [7] 24%

COc1ccc(NC2=C(Br)C(=O)C(C)=C(C)C2=O)cc1
active: [1] -33.9%
inactive: [2] 101% | [3] 98.9% | [4] 63.5% | [5] 14.1% | [6] 99.6% | [7] 94.8%

O=S(=O)(Nc1ccc(-c2nc(-c3cccc(OCCN4CCOCC4)c3)c(-c3ccnc(Br)c3)[nH]2)cc1)c1ccccc1
active: [4] 9.52% | [7] 8.86%
inactive: [1] 26.6% | [2] 54.3% | [3] 43.5% | [5] 23.6% | [6] 19.1%

CCn1cnc2c1c(=O)[nH]c(=O)n2CC1CCC(CNS(=O)(=O)c2ccc(OC3CCOCC3)c(F)c2)CC1 (configuration not stated)
inactive: [1] 19.9% | [2] 72.7% | [3] 65.1% | [4] 26.7% | [5] 49.2% | [6] 63.9% | [7] 59.9%

Cc1ccc(C(CC(=O)O)c2c(C)[nH][nH]c2=O)cc1 (configuration not stated)
inactive: [1] 86.6% | [2] 103% | [3] 108% | [4] 100% | [5] 107% | [6] 108% | [7] 101%

Cc1cccc2c3c(sc12)C(c1ccc(Cl)cc1)C(C#N)=C(N)O3 (configuration not stated)
active: [4] 9.7% | [7] 9.62%
inactive: [1] 45.9% | [2] 17.9% | [3] 26.9% | [5] 14.2% | [6] 18.3%

CCOC(=O)c1sc2ncc(-c3ccc(OC)cc3)n2c1C
inactive: [1] 93.6% | [2] 102% | [3] 94.1% | [4] 89.9% | [5] 92.4% | [6] 105% | [7] 101%

Cc1ccc2c(n1)C(=O)C(Cl)=C(Nc1ccccc1C(C)C)C2=O
inactive: [1] 52.7% | [2] 74.9% | [3] 48.2% | [4] 21.1% | [5] 25.1% | [6] 113% | [7] 88%
